# High-throughput results as filed in PubChem.
# Shn3 inh set2: inhibitors of Schnurri-3 3'UTR reporter in osteoblasts; inhibition, % at 12.5 µM; hit rate 0.52% among 360,000; AID 588674; Clone20 osteoblast Shn3 3'UTR firefly luciferase, 24 h;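 active = mean inhibition of at least 75% with every replicate also reaching 75%; inconclusive = mean inhibition at least 75% but some replicate below; inactive = mean inhibition below 75%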;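 note: 0% = median of neutral control wells and 100% = pilot-screen positive control compound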
# ABHD5-PLIN5 inh: ABHD5-PLIN5 protein interaction inhibition. AID 602281. hit rate 0.78% among 360,000. Q00G26+Q8WTS1. Split G. princeps luciferase complementation, luminescence, 4 h. inhibition, % at 4 µM;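 active = inhibition above the mean inhibition across every tested compound plus 3 SD, cut at about 22% in these data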;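 note: 0% = DMSO only wells and the 100% control is not disclosed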
# Target sequence (Q00G26 whole entry, looked up): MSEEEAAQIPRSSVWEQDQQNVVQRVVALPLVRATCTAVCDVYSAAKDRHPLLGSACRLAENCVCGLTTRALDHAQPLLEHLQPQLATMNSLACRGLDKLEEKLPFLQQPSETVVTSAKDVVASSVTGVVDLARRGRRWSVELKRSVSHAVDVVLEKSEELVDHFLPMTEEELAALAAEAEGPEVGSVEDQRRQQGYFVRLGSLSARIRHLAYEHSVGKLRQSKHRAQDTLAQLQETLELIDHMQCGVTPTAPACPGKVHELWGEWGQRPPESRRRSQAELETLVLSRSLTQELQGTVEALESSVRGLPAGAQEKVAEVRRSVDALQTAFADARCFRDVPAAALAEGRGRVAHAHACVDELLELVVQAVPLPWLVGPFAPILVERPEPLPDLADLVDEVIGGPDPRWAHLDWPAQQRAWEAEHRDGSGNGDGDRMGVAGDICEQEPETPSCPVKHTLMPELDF
# Target sequence (Q8WTS1 whole entry, looked up): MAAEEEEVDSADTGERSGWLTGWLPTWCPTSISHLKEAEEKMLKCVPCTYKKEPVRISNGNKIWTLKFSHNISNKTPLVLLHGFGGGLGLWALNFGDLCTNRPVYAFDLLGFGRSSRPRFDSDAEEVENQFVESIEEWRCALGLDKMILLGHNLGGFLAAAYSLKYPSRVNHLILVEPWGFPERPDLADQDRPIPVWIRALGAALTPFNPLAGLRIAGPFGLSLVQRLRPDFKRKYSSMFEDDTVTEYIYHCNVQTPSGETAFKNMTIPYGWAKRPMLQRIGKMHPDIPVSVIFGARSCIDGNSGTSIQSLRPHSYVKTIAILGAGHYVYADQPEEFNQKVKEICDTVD
# Peg3 prom inh-1: inhibitors of Peg3 promoter; inhibition, % at 20 µM; HeLa PEG-Prom luciferase reporter, luminescence, overnight; hit rate 1.7% among 360,000;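 active = inhibition of at least 50% at 20 µM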
# TRPM1 prom inh: inhibitors of MITF-driven TRPM1 promoter in melanoma cells | SK-MEL-5 TRPM1 promoter luciferase, 24 h | inhibition, % at 12.5 µM | hit rate 0.83% among 330,000;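 active = mean inhibition across replicates of 60% or more, whatever share of single replicates reaches that level; inconclusive = some that reach 60%, reason not given; inactive = mean inhibition across replicates below 60%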
# EWS-Fli inh: EWS/Fli transcriptional activity inhibition; A673 NR0B1-luciferase reporter, viability-normalised; inhibition, % at 12.6 µM; hit rate 0.67% among 350,000;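 active = mean inhibition of at least 50% after viability correction, with every replicate also passing that limit; inconclusive = mean reaches 50% but only one of two replicates passes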;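 note: firefly luciferase signal divided by Alamar Blue viability fluorescence both relative to DMSO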
# PAX8 reporter: inhibitors of PAX8 transcriptional activity in RMG-I cells; RMG-I TPO-luciferase reporter, SteadyGlo, 24 h; inhibition, % at 12.6 µM; hit rate 1.2% among 360,000; AID 652154;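 active = mean replicate inhibition at least 60% with every replicate also reaching 60%; inconclusive = only one of the two criteria is met; inactive = mean below 60% and not all replicates reaching 60%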;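 note: luciferase light reporting Pax8 driven TPO promoter activity; plate controls were median of neutral control wells for no effect and mitoxantrone controls for full effect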
# Peg3 prom inh-2: Peg3 promoter inhibition confirmation; hit rate 84% among 1,300; HeLa PEG-Prom luciferase reporter, luminescence, overnight; inhibition, % at 20 µM; shares compounds with Peg3 prom inh-1;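 active = at 20 µM dose, 40% or more inhibition averaged across four replicates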
# * hit, by the source's call; ? = inconclusive; nt = not tested or not shown. This is a sample that favours compounds with a hit; in the whole collection about 3% have one here.
SMILES,Shn3 inh set2,ABHD5-PLIN5 inh,Peg3 prom inh-1,TRPM1 prom inh,EWS-Fli inh,PAX8 reporter,Peg3 prom inh-2
CC(C)NC(=O)Nc1cccc2c1O[C@H](CN(C)S(=O)(=O)c1cccs1)[C@@H](C)CN([C@@H](C)CO)C2=O,nt,nt,nt,nt,-1,nt,nt
C[C@@H]1CN([C@@H](C)CO)C(=O)Cc2cc(NC(=O)Nc3ccc4c(c3)OCO4)ccc2O[C@H]1CN(C)Cc1ccc(-c2ccccc2)cc1,nt,nt,nt,nt,4,32,nt
COc1ccc(-c2csc(NC(=O)C3COc4ccccc4O3)n2)cc1OC (stereo not given),15,8,66*,nt,-6,-118,40
C[C@H](CO)N1C[C@H](C)[C@H](CN(C)S(=O)(=O)c2ccc(C#N)cc2)Oc2ncc(C#Cc3ccccc3)cc2C1=O,nt,nt,nt,nt,-10,18,nt
CO[C@H]1CN(C)C(=O)c2cc(NC(=O)C3CCCC3)ccc2OC[C@H](C)N(S(C)(=O)=O)C[C@H]1C,nt,nt,nt,nt,-7,nt,nt
CCNC(=O)C1CCCN(C(=O)c2cccc(Cl)c2)CC1 (stereo not given),17,-5,-6,nt,-2,-20,nt
COc1ccc(S(=O)(=O)/N=C2\C=C(Nc3ccc(O)cc3)C(=O)c3ccccc32)cc1,97*,-7,104*,99*,52*,108*,98*
Cc1cccc(N2CCN(C(=O)C3CCN(c4ncnc5c4nc4n5CCCCC4)CC3)CC2C)c1 (stereo not given),75,8,55*,43,nt,42,43*
O=C(/C=C/c1ccccc1)Nc1cccc(C(=O)O)c1,69,6,85*,99*,86*,96*,77*
Cc1ccc(NC(=S)NC(=O)c2ccc(F)cc2)cc1S(=O)(=O)Nc1ccccc1Cl,-1,9,55*,17,-1,36,58*
COc1cccc(C(NC(C)=O)c2nc(-c3cccc4cccnc34)cs2)c1 (stereo not given),1,-2,5,nt,-7,-14,nt
C[C@@H]1CN([C@H](C)CO)C(=O)c2cc(NS(=O)(=O)c3cccs3)ccc2O[C@@H](C)CCCCO[C@H]1CN(C)S(=O)(=O)c1ccc(Cl)cc1,nt,nt,nt,nt,3,18,nt
COc1cccc(CNC(=O)C[C@@H]2C=C[C@H](NC(=O)C3CCOCC3)[C@@H](CO)O2)c1,nt,nt,nt,nt,1,-11,nt
Cc1ccc(S(=O)(=O)Nc2ccc3c(c2)C(=O)N([C@H](C)CO)C[C@@H](C)[C@H](CN(C)Cc2ccncc2)O3)cc1,nt,nt,nt,nt,3,8,nt
COc1ccc(S(=O)(=O)Nc2ccc3c(c2)C(=O)N([C@H](C)CO)C[C@H](C)[C@H](CN(C)C(=O)NC(C)C)O3)cc1,nt,nt,nt,nt,2,nt,nt
CC(=O)c1c(NCCc2ccccc2)nc(=S)n(-c2ccccc2)c1C,11,4,101*,6,30,-11,99*
O=C1c2ccccc2C(=O)C12OC2c1ccc(Cl)cc1Cl (stereo not given),95*,-9,99*,?,26,nt,51*
C=CCCC(=O)N1C[C@H]2CON(C)[C@H]2C[C@H]1c1ccccc1Br,-6,6,-5,-9,-7,-11,nt
CN(C[C@H]1[C@H](c2ccccc2)[C@@H](CO)N1CC1CC1)C(=O)c1ccccc1,nt,nt,nt,nt,6,-7,nt
COc1cc(Nc2c3ccccc3nc3ccccc23)cc(OC)c1OC,55,3,107*,?,9,3,99*
C[C@H](CO)N1C[C@H](C)[C@@H](CN(C)C(=O)CN(C)C)Oc2cc(C#C[C@@H](C)O)ccc2S1(=O)=O,nt,nt,nt,nt,-7,nt,nt
CC(C)NC(=O)N(C)C[C@@H]1Oc2ccc(NC(=O)Nc3ccc(C(F)(F)F)cc3)cc2CC(=O)N([C@@H](C)CO)C[C@@H]1C,nt,nt,nt,nt,-8,1,nt
COc1cccc(-c2sc3ccc(OC)cc3c2-c2ccc(OCCN(C)C)cc2)c1,-4,21,100*,19,26,68*,71*
CCCNC(=O)[C@@H]1[C@@H](CO)[C@@H]2Cn3c(ccc(/C=C/c4ccccc4)c3=O)[C@H]1N2C(=O)c1ccccc1,nt,nt,nt,nt,4,nt,nt
COc1ccc2c3c([nH]c2c1)[C@H](CO)N(C(=O)Nc1ccc(F)cc1)CC31CN(Cc2nccs2)C1,nt,nt,nt,nt,4,nt,nt
SMILES,Shn3 inh set2,ABHD5-PLIN5 inh,Peg3 prom inh-1,TRPM1 prom inh,EWS-Fli inh,PAX8 reporter,Peg3 prom inh-2
O=S(=O)(N[C@H]1CC[C@@H](CCn2cc(-c3ccccc3F)nn2)O[C@H]1CO)c1ccc(F)cc1,nt,nt,nt,nt,nt,1,nt
CC(=O)N1CCCCN2[C@H](CO)[C@H](c3ccc(-c4cccc(C(=O)N(C)C)c4)cc3)[C@H]2C1,nt,nt,nt,nt,1,-15,nt
COc1cc(NC(=O)c2cccs2)c(C(=O)OCC(=O)c2cc(C)n(-c3ccccc3)c2C)cc1OC,9,-1,59*,64*,nt,23,83*
COc1cc(NC(=O)COc2ccccc2Cl)ccc1NC(=O)c1cccs1,9,-8,-50,-40,-34,-47,nt
Cc1cccc(NC(=O)CSc2nc3ccccc3c3nc(CCc4c(C)n[nH]c4C)nn23)c1,75,6,57*,-4,nt,nt,58*
CC1CCCCN1C(=O)c1cccc(NC2=C(Cl)C(=O)N(Cc3ccccc3)C2=O)c1 (stereo not given),-9,0,52*,26,nt,nt,54*
COc1ccccc1CN1CC[C@H]2[C@H](CO)Nc3ccc(C#Cc4ccccc4)cc3[C@H]21,nt,nt,nt,nt,1,4,nt
CCNC(=O)[C@@H]1[C@@H](CO)[C@@H]2Cn3c(cccc3=O)[C@H]1N2Cc1cccc(Cl)c1,nt,nt,nt,nt,-7,nt,nt
COc1ccc2nc(Nc3nc(CSc4nnnn4-c4ccccc4)cc(=O)[nH]3)nc(C)c2c1,19,-6,74*,23,nt,nt,44*
COc1cc(OC)c(OC)cc1CCC(C)NCCC(c1ccccc1)c1ccccc1 (stereo not given),?,16,97*,53,33,30,88*
C[n+]1c(-c2ccccc2)cc2c(=Cc3ccccc3)c3ccccc3n21,85,21,103*,98*,53*,115*,96*
CCCN(CCC)CCCNC(=S)Nc1ccc2nc(N3CCCC3)cc(C)c2c1,5,7,51*,50,16,5,71*
O=[N+]([O-])CC(c1ccccc1)c1c[nH]c2ccccc12 (stereo not given),13,2,33,nt,37,31,nt
Cc1ccc(C(=O)N2CCN(c3ccc([N+](=O)[O-])c(NCc4cccnc4)c3)CC2)cc1,16,8,56*,-3,16,36,48*
CCN(CC)c1ccc2nc3ccc(N)cc3[n+](-c3ccccc3)c2c1,90*,19,89*,93*,28,nt,72*
Cc1ccc(-c2nn(-c3ccccc3)cc2CSC(=N)N)cc1,-4,13,101*,3,nt,nt,41*
CS(=O)(=O)N1CCN(c2ccc(C(=O)NC34CC5CC(CC(C5)C3)C4)cc2[N+](=O)[O-])CC1,14,-10,11,2,nt,10,nt
C[C@@H]1CN([C@H](C)CO)C(=O)c2cc(NC(=O)Nc3ccc(F)cc3)ccc2O[C@H]1CN(C)C(=O)Nc1ccc2c(c1)OCO2,nt,nt,nt,nt,-50,nt,nt
C[C@H](O)C#Cc1ccc([C@H]2[C@@H](CO)N3CCCCN(C(=O)c4cccc(F)c4)C[C@@H]23)cc1,nt,nt,nt,nt,-5,20,nt
O=C(Nc1ccc(-c2cn3ccsc3n2)cc1)c1ccc(F)c(S(=O)(=O)N2CCOCC2)c1,10,0,80*,47,nt,23,96*
